Data from PubChem BioAssay AID1159580 (chemical genetic matrix, 2015).
The whole screen tested about 5,500 compounds, of which about 2,000 (36%) were called active. Inconclusive results (about 18%) are left out. The list shows a part of the results. Values without a mark were called inactive. Rule as the data show it: active = normalized growth mostly below about 0.91 (no sharp cut-off); inconclusive = no clear call, values can overlap the other calls; inactive = mostly above about 0.92.

Assay: chemical genetic growth profiling, strain panel (AID 1159580);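 also: tested at 20 µM; growth read once vehicle control cultures reached saturation at 30 °C; 1 = growth at the plate median or of vehicle wells; lower values mean less growth of the strain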
Details: growth OD
[1] = S. cerevisiae deletion strains, locus YBR229C, strain ROT2, active compounds read low
[2] = S. cerevisiae deletion strains, locus YDL101C, strain DUN1, active compounds read low
[3] = S. cerevisiae deletion strains, locus YGR078C, strain PAC10, active compounds read low
[4] = S. cerevisiae deletion strains, locus YJR075W, strain HOC1, active compounds read low
[5] = S. cerevisiae deletion strains, locus YLR039C, strain RIC1, active compounds read low
[6] = S. cerevisiae deletion strains, locus YLR262C, strain YPT6, active compounds read low
[7] = S. cerevisiae deletion strains, locus YNL322C, strain KRE1, active compounds read low

Structure (SMILES): CCCc1cnc(N2CCCN(C(=S)Nc3cccnc3)CC2)nc1
- normalized growth (S. cerevisiae deletion strains, locus YAL013W, strain DEP1, active compounds read low): 0.998
- normalized growth [1]: 0.997
- normalized growth (S. cerevisiae deletion strains, locus YCL061C, strain MRC1, active compounds read low): 1.01
- normalized growth [2]: 1.06
- normalized growth (S. cerevisiae deletion strains, locus YDR150W, strain NUM1, active compounds read low): 1.03
- normalized growth (S. cerevisiae deletion strains, locus YEL061C, strain CIN8, active compounds read low): 0.959
- normalized growth [3]: 1.02
- normalized growth (S. cerevisiae deletion strains, locus YHR030C, strain SLT2, active compounds read low): 1.05
- normalized growth (S. cerevisiae deletion strains, locus YHR087W, strain rtc3, active compounds read low): 0.992
- normalized growth (S. cerevisiae deletion strains, locus YJR043C, strain POL32, active compounds read low): 1.03
- normalized growth [4]: 1.03
- normalized growth [5]: 1
- normalized growth (S. cerevisiae deletion strains, locus YLR058C, strain SHM2 (second series), active compounds read low): 0.996
- normalized growth (S. cerevisiae deletion strains, locus YLR085C, strain ARP6, active compounds read low): 1.04
- normalized growth [6]: 1.01
- normalized growth (S. cerevisiae deletion strains, locus YML094W, strain GIM5, active compounds read low): 1.02
- normalized growth (S. cerevisiae deletion strains, locus YMR219W, strain ESC1, active compounds read low): 1.01
- normalized growth (S. cerevisiae deletion strains, locus YMR263W, strain SAP30, active compounds read low): 1.03
- normalized growth (S. cerevisiae deletion strains, locus YNL153C, strain GIM3, active compounds read low): 1.02
- normalized growth (S. cerevisiae deletion strains, locus YNL298W, strain CLA4 (second series), active compounds read low): 0.999
- normalized growth [7]: 0.987
- normalized growth (S. cerevisiae deletion strains, locus YNR030W, strain Alg12, active compounds read low): 1.01
- normalized growth (S. cerevisiae deletion strains, locus YPL055C, strain LGE1, active compounds read low): 1.02
- normalized growth (S. cerevisiae deletion strains, locus YPL241C, strain CIN2, active compounds read low): 1.02
- normalized growth (S. cerevisiae deletion strains, locus YPR135W, strain CTF4, active compounds read low): 1.07

Structure (SMILES): COc1ccc2c(c1)CCC(c1ccccc1)=C2c1ccc(OCCN2CCCC2)cc1
- normalized growth (S. cerevisiae deletion strains, locus YBR021W, strain FUR4, active compounds read low): 0.239 (active)
- normalized growth [1]: 0.946
- normalized growth (S. cerevisiae deletion strains, locus YCL029C, strain bik1, active compounds read low): 0.549 (active)
- normalized growth (S. cerevisiae deletion strains, locus YDL035C, strain GPR1, active compounds read low): 0.638 (active)
- normalized growth (S. cerevisiae deletion strains, locus YDL074C, strain BRE1, active compounds read low): 0.511 (active)
- normalized growth [2]: 0.329 (active)
- normalized growth (S. cerevisiae deletion strains, locus YDL134C, strain PPH21, active compounds read low): 0.407 (active)
- normalized growth (S. cerevisiae deletion strains, locus YDL185W, strain tfp1, active compounds read low): 0.972
- normalized growth (S. cerevisiae deletion strains, locus YDL192W, strain arf1, active compounds read low): 0.095 (active)
- normalized growth (S. cerevisiae deletion strains, locus YDR101C, strain arx1, active compounds read low): 0.675 (active)
- normalized growth (S. cerevisiae deletion strains, locus YDR162C, strain NBP2, active compounds read low): 0.174 (active)
- normalized growth (S. cerevisiae deletion strains, locus YDR318W, strain mcm21, active compounds read low): 0.382 (active)
- normalized growth (S. cerevisiae deletion strains, locus YDR388W, active compounds read low): 0.181 (active)
- normalized growth (S. cerevisiae deletion strains, locus YDR502C, strain sam2, active compounds read low): 0.405 (active)
- normalized growth (S. cerevisiae deletion strains, locus YER110C, active compounds read low): 0.863 (active)
- normalized growth (S. cerevisiae deletion strains, locus YER155C, strain BEM2, active compounds read low): 0.961
- normalized growth (S. cerevisiae deletion strains, locus YER167W, strain BCK2, active compounds read low): 0.85 (active)
- normalized growth (S. cerevisiae deletion strains, locus YGL078C, strain dbp3, active compounds read low): 0.973
- normalized growth (S. cerevisiae deletion strains, locus YGL086W, strain mad1, active compounds read low): 0.28 (active)
- normalized growth (S. cerevisiae deletion strains, locus YGL248W, strain PDE1, active compounds read low): 0.465 (active)
- normalized growth [3]: 0.852
- normalized growth (S. cerevisiae deletion strains, locus YGR135W, strain pre9, active compounds read low): 0.408 (active)
- normalized growth (S. cerevisiae deletion strains, locus YGR252W, strain gcn5, active compounds read low): 0.251 (active)
- normalized growth (S. cerevisiae deletion strains, locus YHR079C, strain IRE1 (second series), active compounds read low): 0.617 (active)
- normalized growth (S. cerevisiae deletion strains, locus YHR094C, strain hxt1, active compounds read low): 0.714 (active)
- normalized growth (S. cerevisiae deletion strains, locus YHR129C, strain ARP1, active compounds read low): 0.674 (active)
- normalized growth (S. cerevisiae deletion strains, locus YHR200W, strain rpn10, active compounds read low): 0.706 (active)
- normalized growth (S. cerevisiae deletion strains, locus YIL066C, strain RNR3, active compounds read low): 0.553 (active)
- normalized growth (S. cerevisiae deletion strains, locus YIL073C, strain SPO22, active compounds read low): 0.3 (active)
- normalized growth (S. cerevisiae deletion strains, locus YIL125W, strain kgd1, active compounds read low): 0.987
- normalized growth (S. cerevisiae deletion strains, locus YIR030C, strain dcg1, active compounds read low): 0.513 (active)
- normalized growth (S. cerevisiae deletion strains, locus YJL095W, strain BCK1, active compounds read low): 0.138 (active)
- normalized growth (S. cerevisiae deletion strains, locus YJL134W, strain LCB3, active compounds read low): 1.01
- normalized growth (S. cerevisiae deletion strains, locus YJL168C, strain set2, active compounds read low): 0.409 (active)
- normalized growth (S. cerevisiae deletion strains, locus YJL187C, strain SWE1 (second series), active compounds read low): 0.367 (active)
- normalized growth [4]: 0.593 (active)
- normalized growth (S. cerevisiae deletion strains, locus YKL009W, strain mrt4, active compounds read low): 0.925
- normalized growth (S. cerevisiae deletion strains, locus YKL068W, active compounds read low): 0.994
- normalized growth (S. cerevisiae deletion strains, locus YKL085W, strain MDH1 (second series), active compounds read low): 0.976
- normalized growth (S. cerevisiae deletion strains, locus YKL085W, strain MDH1, active compounds read low): 0.976
- normalized growth (S. cerevisiae deletion strains, locus YKL190W, strain CNB1, active compounds read low): 0.524 (active)
- normalized growth (S. cerevisiae deletion strains, locus YKR001C, strain vps1, active compounds read low): 0.0705 (active)
- normalized growth [5]: 1.37 [resistant] (active)
- normalized growth (S. cerevisiae deletion strains, locus YLR058C, strain SHM2, active compounds read low): 0.446 (active)
- normalized growth (S. cerevisiae deletion strains, locus YLR102C, strain apc9, active compounds read low): 0.683 (active)
- normalized growth [6]: 1.16
- normalized growth (S. cerevisiae deletion strains, locus YLR268W, strain sec22, active compounds read low): 0.415 (active)
- normalized growth (S. cerevisiae deletion strains, locus YLR342W, strain FKS1 (second series), active compounds read low): 0.348 (active)
- normalized growth (S. cerevisiae deletion strains, locus YLR371W, strain rom2, active compounds read low): 0.355 (active)
- normalized growth (S. cerevisiae deletion strains, locus YLR418C, strain cdc73, active compounds read low): 0.295 (active)
- normalized growth (S. cerevisiae deletion strains, locus YML016C, strain PPZ1, active compounds read low): 0.491 (active)
- normalized growth (S. cerevisiae deletion strains, locus YML032C, strain rad52, active compounds read low): 0.492 (active)
- normalized growth (S. cerevisiae deletion strains, locus YML124C, strain tub3, active compounds read low): 0.672 (active)
- normalized growth (S. cerevisiae deletion strains, locus YMR078C, strain ctf18, active compounds read low): 0.979
- normalized growth (S. cerevisiae deletion strains, locus YMR223W, strain ubp8, active compounds read low): 0.478 (active)
- normalized growth (S. cerevisiae deletion strains, locus YMR307W, strain GAS1, active compounds read low): 0.764
- normalized growth (S. cerevisiae deletion strains, locus YNL067W, strain RPL9B, active compounds read low): 0.825 (active)
- normalized growth (S. cerevisiae deletion strains, locus YNL233W, strain BNI4, active compounds read low): 0.423 (active)
- normalized growth (S. cerevisiae deletion strains, locus YNL250W, strain rad50, active compounds read low): 0.953
- normalized growth (S. cerevisiae deletion strains, locus YNL271C, strain bni1, active compounds read low): 0.992
- normalized growth (S. cerevisiae deletion strains, locus YNL298W, strain CLA4, active compounds read low): 0.957
- normalized growth (S. cerevisiae deletion strains, locus YNL307C, strain MCK1, active compounds read low): 0.258 (active)
- normalized growth [7]: 0.796 (active)
- normalized growth (S. cerevisiae deletion strains, locus YNR052C, strain pop2, active compounds read low): 0.136 (active)
- normalized growth (S. cerevisiae deletion strains, locus YOL006C, strain TOP1, active compounds read low): 0.323 (active)
- normalized growth (S. cerevisiae deletion strains, locus YOL012C, strain htz1): 0.17 (active)
- normalized growth (S. cerevisiae deletion strains, locus YOL147C, strain pex11, active compounds read low): 0.445 (active)
- normalized growth (S. cerevisiae deletion strains, locus YOR061W, strain CKA2, active compounds read low): 0.206 (active)
- normalized growth (S. cerevisiae deletion strains, locus YOR069W, strain VPS5, active compounds read low): 0.859 (active)
- normalized growth (S. cerevisiae deletion strains, locus YOR136W, strain idh2, active compounds read low): 0.734 (active)
- normalized growth (S. cerevisiae deletion strains, locus YOR144C, strain elg1, active compounds read low): 0.813 (active)
- normalized growth (S. cerevisiae deletion strains, locus YOR184W, strain ser1, active compounds read low): 0.522 (active)
- normalized growth (S. cerevisiae deletion strains, locus YOR316C, strain cot1, active compounds read low): 0.794 (active)
- normalized growth (S. cerevisiae deletion strains, locus YPR119W, strain clb2, active compounds read low): 0.774 (active)
- normalized growth (S. cerevisiae deletion strains, locus YPR141C, strain kar3, active compounds read low): 0.977
- normalized growth (S. cerevisiae deletion strains, locus YPR163C, strain tif3, active compounds read low): 0.0746 (active)
- normalized growth (S. cerevisiae deletion strains, locus YPR167C, strain met16, active compounds read low): 0.633 (active)
- normalized growth (S. cerevisiae deletion strains, strain wtn01, active compounds read low): 0.274 (active)
- normalized growth (S. cerevisiae strains, strain wild type, active compounds read low): 0.358 (active)
